An excerpt weighted towards active compounds, which were near 5.4% of everything screened.
MPTP inh: inhibitors of mitochondrial permeability transition pore; isolated mouse mitochondria, Ca2+ swelling absorbance, 30 min; inhibition, % at 10 µM; 360,000 compounds, 1.4% hits; AID 602449;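 active = inhibition of 50% or more, scaled per plate between neutral and stimulator controls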;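 note: 0% = DMSO wells given calcium and 100% = 1 mM EGTA wells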
Calb FLC: C. albicans growth modulation with fluconazole; growth inhibition, % (concentration not given with the values); AID 1979; 300,000 compounds, 0.57% hits; C. albicans CaCi-2 (fluconazole-resistant clinical isolate) + fluconazole, Alamar Blue growth, 48 h;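 active = growth inhibition above about 58% in most replicates, limit read from the data, passing the limit was not always enough; inconclusive = exactly half the replicates above a set limit; inactive = most replicates below a set limit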;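 note: all wells also contain fluconazole at 8 µg/ml as a sub-toxic cotreatment; 0% = median of DMSO wells and 100% = median of geldanamycin control wells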
SKKanGAS inh: inhibitors of SKKanGAS S. pyogenes growth in kanamycin (SK-promoter or general growth effect); BacTiter-Glo, 6 h; inhibition, % at 7.5 µM; 300,000 compounds, 1.3% hits;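 active = mean replicate score, as percent of positive control median, at least 50; inconclusive = mean below 50 but one replicate at or above 50; inactive = mean and every replicate below 50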;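 note: strain carries kanamycin resistance gene driven by streptokinase promoter and grows in 40 µg/ml kanamycin; loss of luminescence reflects streptokinase promoter inhibition or plain growth inhibition; 0% = median of DMSO wells and 100% = positive control at its reference dose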
Mdm2-MdmX inh: disrupts the human Mdm2-MdmX interaction | inhibition, % at 8 µM | O15151+Q00987 | AID 485346 | 330,000 compounds, 3% hits | SaOS-2 split-luciferase Mdm2/MdmX complementation, luminescence;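 active = inhibition of at least 50% at 8 µM in the primary screen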
Target sequence (O15151 whole entry, looked up): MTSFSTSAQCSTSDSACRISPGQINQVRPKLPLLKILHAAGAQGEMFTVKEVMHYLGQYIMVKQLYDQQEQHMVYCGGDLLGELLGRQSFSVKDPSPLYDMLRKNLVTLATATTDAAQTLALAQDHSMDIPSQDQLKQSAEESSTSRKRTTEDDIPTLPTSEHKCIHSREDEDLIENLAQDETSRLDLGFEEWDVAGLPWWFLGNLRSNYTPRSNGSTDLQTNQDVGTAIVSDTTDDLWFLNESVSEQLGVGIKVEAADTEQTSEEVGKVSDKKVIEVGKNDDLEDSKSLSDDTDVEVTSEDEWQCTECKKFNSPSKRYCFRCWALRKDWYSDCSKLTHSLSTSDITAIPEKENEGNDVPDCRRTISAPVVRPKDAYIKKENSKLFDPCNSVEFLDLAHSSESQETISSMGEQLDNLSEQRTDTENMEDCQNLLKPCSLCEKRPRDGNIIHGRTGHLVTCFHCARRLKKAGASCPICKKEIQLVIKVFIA
Target sequence (Q00987 whole entry, looked up): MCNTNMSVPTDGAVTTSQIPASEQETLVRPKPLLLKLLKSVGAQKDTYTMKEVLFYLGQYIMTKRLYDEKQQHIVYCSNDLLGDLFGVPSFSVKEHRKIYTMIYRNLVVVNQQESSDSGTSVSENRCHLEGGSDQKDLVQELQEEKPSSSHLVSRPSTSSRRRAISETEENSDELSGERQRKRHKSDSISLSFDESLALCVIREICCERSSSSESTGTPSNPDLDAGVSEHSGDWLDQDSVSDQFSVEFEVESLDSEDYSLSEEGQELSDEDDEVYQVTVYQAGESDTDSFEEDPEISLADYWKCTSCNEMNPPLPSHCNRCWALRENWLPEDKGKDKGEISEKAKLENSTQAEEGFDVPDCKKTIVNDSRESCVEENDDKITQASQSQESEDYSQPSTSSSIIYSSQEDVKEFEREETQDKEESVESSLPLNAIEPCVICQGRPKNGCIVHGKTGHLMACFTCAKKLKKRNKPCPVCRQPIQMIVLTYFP
CSC inhib: blocks cancer stem cells. AID 2717. inhibition, % at 7.5 µM. 300,000 compounds, 1.1% hits. cancer stem cell-like cells viability, luminescence; in the data active = inhibition above about 75%; inconclusive = no clear call, values can overlap the other calls; tested in HMLE shEcad cells
Beta apoptosis: blocks beta cell apoptosis | INS-1E cytokine-induced death, ATP luminescence, 48 h; percent of positive-control rescue, neutral wells zero | protection from apoptosis, % (concentration not given with the values) | 300,000 compounds, 0.8% hits;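 active = Every replicate reaches about 75%, or at least half do and their mean reaches it too, limit read from the data; inconclusive = At least half of replicates reach the limit but their mean does not; inactive = Under half of replicates reach the limit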;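 note: 0% = cytokine-treated negative control wells and 100% = positive control rescue; higher means more ATP so stronger rescue from cytokine killing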
Mdm2 MdmX conf: human Mdm2/MdmX binding inhibition, confirmed; shares compounds with Mdm2-MdmX inh; luminescent assay; inhibition, % at 8 µM; 10,000 compounds, 55% hits; AID 489028; in the data active = inhibition above about 40%
FLuc counter: inhibits full-length luciferase, flagging false Mdm2/MdmX hits; 6,200 compounds, 77% hits; inhibition, % at 8 µM; shares compounds with Mdm2-MdmX inh; SaOS-2 full-length luciferase counterscreen, luminescence;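 active = mean inhibition at 8 µM reaching about 37%, which flags the compound as non-specific, limit read from the data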;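 note: p53-null SaOS-2 cells with luciferase driven by a doxycycline-inducible promoter; compound on cells about two nights before reading with doxycycline added after day one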
* marks the source's active call; other numbers are inactive results; ? = inconclusive; . = no result given.

SMILES	MPTP inh	Calb FLC	SKKanGAS inh	Mdm2-MdmX inh	CSC inhib	Beta apoptosis	Mdm2 MdmX conf	others
Cc1cc(C)nc(NC(N)=NCCc2ccccc2)n1	-0.5	.	.	.	.	.	.
CCCc1cc(=O)[nH]c(SCC(=O)NCCCC(=O)OCC)n1	0.3	2.6	-3.0	4.7	-5.8	3.8	.
O=c1n2c(c(O)n1C1CCCCC1)C(c1ccccc1)=Nc1ccccc1C2	-0.8	.	.	.	.	.	.
CC1(C)C=Cc2cc3ccc(=O)oc3cc2O1	1.5	5.6	3.0	-38.6	-10.9	.	.
COc1ccc(Cc2nnc(SCC(=O)NC(C)c3ccccc3)o2)cc1 (configuration not stated)	2.5	-2.9	0.9	4.7	-2.9	0.6	.
COc1ccc(C(=O)/C=C2/C(=O)Nc3ccccc32)cc1OC	-0.2	14.9	0.4	38.9	25.4	-14.6	.
CCOC(=O)N1CCC2CC1c1cc(-c3cccc(OC)c3)ccc12 (configuration not stated)	-0.1	.	.	.	.	.	.
COc1ccc(NC(=O)c2ccco2)cc1NC(=O)COc1ccccc1[N+](=O)[O-]	0.3	10.8	-5.1	78.2*	-4.9	11.3	24.6
CCOc1ccccc1C1CC(=O)Nc2cc3c(cc21)OCCO3 (configuration not stated)	11.4	-6.4	-14.8	70.4*	56.3	19.3	57.5*	FLuc counter=122.7*
COc1cc(NC(=S)NC(=O)c2ccc(C(C)(C)C)cc2)ccc1NC(=O)c1cccs1	2.1	9.8	10.6	89.7*	71.1	20.3	68.1*	FLuc counter=27.7
O=C(O)c1ccc(N/N=C/C=C/c2ccc([N+](=O)[O-])o2)cc1	8.2	-9.1	4.3	-2.7	3.6	4.9	.
CCN1C(=O)c2cccc3c(S(=O)(=O)N(C(C)=O)c4ccc(OC(C)=O)cc4)ccc1c23	1.8	.	.	61.1*	6.7	14.3	1.4
O=C(Nc1cccc(C(=O)O)c1)Nc1ccc2c(c1)OCO2	0.0	-0.3	7.5	53.8*	4.0	-3.8	62.8*	FLuc counter=49.8*
CN[C@H]1CCc2cc(OC)c(OC)c(OC)c2-c2ccc(OC)c(=O)cc21	-0.9	-3.7	0.5	67.6*	45.9	60.4	56.0*	FLuc counter=103.7*
CCN1CCN(C2=C(NS(=O)(=O)c3ccc(Br)cc3)C(=O)c3ccccc3C2=O)CC1	0.3	-2.4	-5.8	35.8	16.4	65.6	.
NCC(c1ccc(Cl)cc1Cl)c1c[nH]c2ccccc12 (configuration not stated)	0.6	80.2*	0.0	64.5*	94.8*	37.6	32.5
COC(=O)N1C(=O)[C@@](CC(C)C)(c2ccccc2)N1C(=O)OC	.	-2.2	1.0	51.0*	37.9	-11.3	13.6
CC(=O)OC[C@H]1O[C@@H](n2ncc(=O)[nH]c2=O)[C@H](OC(C)=O)[C@@H]1OC(C)=O	-1.2	.	-3.9	79.8*	21.6	-2.9	59.1*	FLuc counter=31.6
COC(=O)c1ccccc1C(=O)N1CCOCCOCCOCC1	0.4	28.1	2.5	-4.7	-17.0	-1.1	.
CC12CCC(C(=O)Nc3cccc4ccccc34)(C1Br)C2(C)C (configuration not stated)	0.2	-20.3	0.1	-18.0	63.5	.	.
CC(C)N1CCC(N2CCN(Cc3ccc4nsnc4c3)CC2CCO)CC1 (configuration not stated)	1.1	25.6	2.9	2.0	-1.9	-4.3	.
Cc1ccc(C(=O)OCC(=O)c2cc(C)n(CC3CCCO3)c2C)cc1 (configuration not stated)	0.1	-0.8	0.5	9.8	-2.6	-4.9	.
O=Cc1ccc(O)c2ncccc12	-28.9	94.1*	32.5	56.0*	.	.	34.0
COCCN(CCOC)S(=O)(=O)c1ccc(C(=O)Nc2sc3c(c2C(N)=O)CCCCC3)cc1	-1.2	-8.7	1.6	81.9*	.	-8.4	56.6*	FLuc counter=116.4*
CCOc1ccc(/C=N/NC(=O)CCC(=O)Nc2ccc(F)cc2)cc1	0.7	0.8	4.9	17.5	-10.6	-0.9	.
SMILES	MPTP inh	Calb FLC	SKKanGAS inh	Mdm2-MdmX inh	CSC inhib	Beta apoptosis	Mdm2 MdmX conf	others
CCOc1ccc(OCC)c(NC(=O)c2nnn(CC(=O)Nc3cc(C)cc(C)c3)c2N)c1	0.2	2.3	19.5	58.4*	18.6	10.4	8.0
COc1ccc(/C=N/Nc2cc(C)nc3ccccc23)cc1	11.7	-11.7	1.6	98.2*	31.8	50.1	56.5*	FLuc counter=46.0*
Cc1ccccc1NC(=O)c1ccc([N+](=O)[O-])o1	1.0	19.3	7.6	-1.4	23.6	-4.3	.
COc1ccc(C(=O)Nc2nc3c(s2)CCCC3)cc1S(=O)(=O)N1CCCc2ccccc21	1.0	1.5	27.6	90.7*	.	36.8	89.7*	FLuc counter=23.4
Cc1cc(OCC(=O)Nc2ccccn2)c2c(C)cc(=O)oc2c1	-0.8	-1.2	-4.4	5.9	-31.1	.	.
CO/N=C/NC(=O)NOCc1ncc(C(F)(F)F)cc1Cl	-5.9	-1.7	-4.8	6.0	4.9	-2.6	.
COc1cccc(C(=O)c2sc(NC(C)C)nc2N)c1	-3.7	47.1	6.3	75.6*	.	-30.2	43.8*	FLuc counter=111.4*
O=[N+]([O-])c1ccc(S(=O)(=O)NCC2CCCO2)cc1 (configuration not stated)	-1.1	-2.5	-7.7	-10.1	-10.1	-3.4	.
COc1ccc(O)c(C(=O)CC(=O)c2ccccc2)c1	.	13.7	8.3	-181.0	2.8	0.0	.
CC(C)C[C@@]12C(=O)N(c3cccc(F)c3)C(=O)N1[C@H](c1ccc(Br)cc1)[C@@H]1C(=O)N(C(C)(C)C)C(=O)[C@@H]12	0.0	14.9	9.5	27.7	12.3	4.5	.
CN(C)CCCNC(=O)/C(=C\c1ccc(-c2ccc(Br)cc2)o1)NC(=O)c1ccccc1	-3.2	-1.3	1.0	100.3*	14.1	12.2	52.0*	FLuc counter=29.2
O=S(=O)(c1ccc(Oc2ccc3oc4ccccc4c3c2)nc1)N1CCCC1	9.6	-1.2	2.1	5.0	-0.8	5.1	.
COc1cccc(NC(=O)Nc2nnc(CC(=O)NCc3ccccc3)s2)c1	5.4	-2.3	-6.0	55.6*	-18.5	-8.6	51.2*	FLuc counter=35.1

Assay outcomes (PubChem)
